Assay results: PubChem BioAssay (Tox21)
Inconclusive results are not listed. Entries that show only a call come without a potency. Unmarked numbers belong to inactive results. Activity calls are given as the source filed them. Calls come from the whole dose curve; as a rule, active = well fitted cell-killing curve with a large enough effect in the repeat runs; inconclusive = weak or mixed curves, or effect the other way; inactive = flat fitted curve, though single readings scatter.

Experiment: cAMP Responsive Elements (CRE) small molecule antagonists, cell-based qHTS assay: qHTS cell viability counter screen (AID 2060913); note: nearly all actives have a fitted effect of over 40% in size
Conditions: CRE-bla HEK293T viability, CellTiter-Glo luminescence, 5 h; series mostly up to 92.4 µM
Description: U.S. Tox21 Program National Center for Advancing Translational Sciences [NCATS] Division of Preclinical Innovation [DPI] U.S. Environmental Protection Agency [EPA] National Institutes of Environmental Health Sciences [NIEHS] National Toxicology Program [NTP] U.S. Food and Drug Administration [FDA] Tox21 Assay Overview: CREB (cyclic-AMP Responsive Element Binding Protein) is a cellular transcription factor. It binds to certain DNA sequences called cAMP Responsive Elements (CRE) and regulates the transcription of the genes. […] This cell line can be used to find agonists/antagonists of the cyclic AMP signaling pathway. The activation of the report gene under culture conditions can be detected by fluorescence intensity. This cell line has been used to screen the Tox21 10K compound library to identify agonists that induce oxidative stress. The cytotoxicity of the Tox21 compound library against the CRE-bla cell line was tested in parallel by measuring the cell viability using CellTiter-Glo assay (Promega, Madison, WI) in the same wells.
Tox21 Assay Protocol Summary: CRE-bla Hek 293T cells were suspended in assay medium (DMEM containing 10% dialyzed FBS, 0.1 mM NEAA, 1 mM sodium pyruvate and 25 mM HEPES) and dispensed at 2,000 cells/4 uL /well into 1536-well black wall/clear bottom plates using a Multidrop Combi (ThermoFisher Scientific, Waltham, MA) dispenser. After the assay plates were incubated at 37 C/5% CO2 for 18 hrs, 23 nL of compounds dissolved in DMSO, positive controls or DMSO only was transferred to the assay plate by a pintool workstation (Kalypsys, San Diego, CA), followed by addition of 1 uL of 1.25uM NKH477 (0.25 uM as final concentration) in assay medium using a Flying Reagent Dispenser (Aurora Discovery, San Diego, CA). The plates were incubated at 37 C and 5% CO2 for 3 hrs. Then 1 uL of LiveBLAzer B/G FRET substrate (Invitrogen, Carlsbad, CA) was added to each well using Bioraptr Flying Reagent Dispenser (FRD, Aurora Discovery, San Diego, CA). The plates were incubated at room temperature for 2 h, then fluorescence intensities were measured using an Envision plate reader (PerkinElmer, Shelton, CT) at Excitation 405nm, Emission 460nm and 530nm. The % activity was determined from the ratio of 460nm/530nm. For cell viability readout that measures cytotoxicity, 4 uL /well of CellTiter-Glo reagent was added into the assay plates using Bioraptr FRD. After 30 min incubation at room temperature, the luminescence intensity in the assay plates was measured using a ViewLux (PerkinElmer, Shelton, CT) plate reader.
Potency is the fitted concentration of half-maximal effect.

SMILES | Potency | viability change, negative = cytotoxic
CN1C(=O)CC[C@H]1c1cccnc1 | inactive | –
CCCc1ccc(OC)cc1 | inactive | –
NS(=O)(=O)c1cc2c(cc1Cl)CN(C1CCCCC1)C2=O | inactive | –
Nc1cccc(C(F)(F)F)c1 | inactive | –
Cc1c(C)c2c(c(C)c1OC(=O)CCC(=O)OCCO)CC[C@@](C)(CCC[C@H](C)CCC[C@H](C)CCCC(C)C)O2 | inactive | –
CN(C)CCCN1c2ccccc2Sc2ccc(C(F)(F)F)cc21 | inactive | –
Cc1ccc(Cl)c(OCC(O)CNC(C)(C)C)c1 (stereo not given) | inactive | –
O=C=Nc1ccc(Cl)c(Cl)c1 | inactive | –
Cc1cc(C(=O)O)ccc1[N+](=O)[O-] | inactive | –
C[Si]1(C)O[Si](C)(C)O[Si](C)(C)O[Si](C)(C)O[Si](C)(C)O1 | inactive | –
CCOC(=O)C1=NOC(c2ccccc2)(c2ccccc2)C1 | inactive | –
CCC(C)OC(=O)N1CCCCC1CCO (stereo not given) | inactive | –
Nc1c(N=Nc2ccc(-c3ccc(N=Nc4cc(S(=O)(=O)O)c5ccccc5c4N)cc3)cc2)cc(S(=O)(=O)O)c2ccccc12 | inactive | –
COc1ccccc1OCC(O)CN1CCN(CC(=O)Nc2c(C)cccc2C)CC1 (stereo not given) | inactive | –
NC(=O)c1ncn([C@@H]2O[C@H](CO)[C@@H](O)[C@H]2O)c1N | inactive | –
CCCCCCCC/C=C\CCCCCCCCO | inactive | –
O=c1c(-c2ccc(O)cc2)coc2cc(O)ccc12 | inactive | –
O=C1OC(=O)c2c(Br)c(Br)c(Br)c(Br)c21 | inactive | –
C=CCOc1nc(OCC=C)nc(OCC=C)n1 | inactive | –
O=C(Oc1ccccc1)c1ccc(O)cc1 | inactive | –

SMILES | Potency | viability change, negative = cytotoxic
CCCCC(C=O)CC (stereo not given) | inactive | –
O=C(O)c1ccccc1C(=O)OCc1ccccc1 | inactive | –
COc1ccc(C)cc1[N+](=O)[O-] | inactive | –
CCN(CC)CCOc1ccc(C(O)(Cc2ccc(Cl)cc2)c2ccc(C)cc2)cc1 (stereo not given) | 26.6 µM (active) | –
COc1cc([C@@H]2c3cc4c(cc3[C@@H](O[C@@H]3O[C@@H]5CO[C@@H](C)O[C@H]5[C@H](O)[C@H]3O)[C@H]3COC(=O)[C@H]23)OCO4)cc(OC)c1O | inactive | –
NC1CCN(c2cccc(Cl)n2)CC1 | inactive | –
N[C@H]1C(O)O[C@H](CO)[C@H](O)[C@@H]1O (stereo not given in full) | inactive | –
COc1ccc(C(=O)c2cccc(O)c2)c(OC)c1 | inactive | –
NCCN1CCNC1=O | inactive | –
[Cu+] | inactive | –
COc1ccc(C(C)=O)cc1 | inactive | –
CCOC(=O)C(=O)CCc1ccccc1 | inactive | –
CO/N=C(/C(=O)N[C@@H]1C(=O)N2C(C(=O)O)=C(COC(N)=O)CS[C@H]12)c1ccco1 | inactive | –
COC(=O)c1ccc([N+](=O)[O-])cc1 | inactive | –
CCOC(=O)[C@H](CCc1ccccc1)N[C@H]1CCc2ccccc2N(CC(=O)O)C1=O | inactive | –
NC(=O)Nc1ccc(Cl)cc1 | inactive | –
O=C(O)c1ccccc1Nc1cc(Cl)ccc1C(=O)O | – | -0.998% [at 18.9 µM]
C=C(C)CCCC(C)CCO (stereo not given) | inactive | –
CC(C)[C@@H]1CC[C@@H](C)CC1=O | inactive | –
CCN1CCC[C@H]1CNC(=O)c1cc(S(N)(=O)=O)ccc1OC | inactive | –
